ChEMBL document CHEMBL3433997, “St. Jude Leishmania screening dataset” (2016)

How the values were obtained:
Format in all cases: functional
[1] = biological target: Solute carrier family 2, facilitated glucose transporter member 1 (Homo sapiens) (UniProt P11166); assay: ST_JUDE_LEISH: Cytotoxicity at 2uM final concentration against transgenic Leishmania Mexicana promastigotes LmGLUT1 that are glucose transport deficient and complemented with the human glucose transporter GLUT1. Activity is measured by DNA content using SYBR green in vitro
[2] = biological target: Hexose transporter 1 (Plasmodium falciparum) (UniProt O97467); assay: ST_JUDE_LEISH: Cytotoxicity at 2uM final concentration against transgenic Leishmania Mexicana promastigotes LmPfHT that are glucose transport deficient and complemented with the Plasmodium falciparum hexose transporter. Activity is measured by DNA content using SYBR green in vitro
[3] = biological target: Glucose transporter (Leishmania mexicana) (UniProt O61059); assay: ST_JUDE_LEISH: Cytotoxicity at 2uM final concentration against transgenic Leishmania Mexicana promastigotes LmGT2 that are glucose transport deficient and complemented with the L. Mexicana glucose transporter 2. Activity is measured by DNA content using SYBR green in vitro

Sequence of Solute carrier family 2, facilitated glucose transporter member 1 (Homo sapiens) (P11166 whole entry): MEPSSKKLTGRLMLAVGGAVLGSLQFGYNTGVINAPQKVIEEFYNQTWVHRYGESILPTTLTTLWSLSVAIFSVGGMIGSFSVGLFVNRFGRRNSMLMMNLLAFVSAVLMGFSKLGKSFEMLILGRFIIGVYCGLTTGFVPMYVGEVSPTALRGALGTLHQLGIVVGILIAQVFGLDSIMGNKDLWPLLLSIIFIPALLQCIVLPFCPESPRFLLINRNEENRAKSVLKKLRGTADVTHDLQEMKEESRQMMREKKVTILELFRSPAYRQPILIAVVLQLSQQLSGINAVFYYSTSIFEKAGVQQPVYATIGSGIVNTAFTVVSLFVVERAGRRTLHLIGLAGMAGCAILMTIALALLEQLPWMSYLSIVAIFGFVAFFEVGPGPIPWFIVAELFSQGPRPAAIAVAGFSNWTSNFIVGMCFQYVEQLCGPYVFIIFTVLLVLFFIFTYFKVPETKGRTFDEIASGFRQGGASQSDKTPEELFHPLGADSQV

Compound | inhibition [1] [%] | inhibition [2] [%] | inhibition [3] [%]
COc1ccccc1CNC(=O)c1cc(Br)cc(N2CCN(c3ccncc3)CC2)c1 | 1.71 | 2.47 | 0.83
O=C(NC1CCCCCC1)[C@@H]1CCCN1C(=O)c1ccc(O)c(-c2ccc(Cl)c(Cl)c2)c1 | 0.09 | 2.12 | -1.06
Cc1cc(N[C@@H](Cc2ccccc2)C(=O)Nc2ccccc2)nc(NCCc2cccnc2)n1 | 10.6 | 11 | 9.02
COc1cc2nc(N3CCC(CNC(=O)c4ccc(-c5ccc(-c6noc(C)n6)cc5C)cc4)CC3)nc(N)c2cc1OC | 8.2 | 7.8 | 5.29
CCCCCN1CCCC1CNS(=O)(=O)c1ccc(C(=O)Nc2cccc(C(F)(F)F)c2)cc1 (stereo not given) | 0.76 | 0.61 | 0.19
COc1ccc2nccc([C@@H](O)CN3CCC(NCc4ccc(OC)c(NC=O)c4)CC3)c2c1 | 3.28 | 4.05 | 2.18
O=C(Nc1cccc(-c2cccc(CN3CCCC3)c2)c1)c1ccc(Cl)cc1 | 1.55 | 1.32 | 3.94
O=C(c1cc(-c2ccco2)n[nH]1)N1CCN(S(=O)(=O)c2ccc(Br)cc2)CC1 | 10.8 | 10.2 | 7.48
Cc1ccccc1Cn1c(CN2CCC(C(=O)NC3CC3)CC2)cc2ccccc21 | 2.57 | 1.99 | 5.38
O=C(Nc1cccc(-c2csc(-c3nc4ccccc4[nH]3)c2)c1)c1ccoc1 | 3.4 | 3.05 | 1.11
Cc1cc(C)n2nc(C(=O)Nc3cc(C(F)(F)F)ccc3N3CCOCC3)nc2n1 | 3 | 2.82 | 3.81
COc1cccc(Nc2nc(Nc3cccc(C#N)c3)cc(-c3ccncc3)n2)c1 | 3.83 | 4.95 | 1.57
O=C(Nc1ccc(Cl)cc1)c1cccc2nc(C(F)(F)F)[nH]c12 | 9.28 | 9.14 | 5.94
Cc1cc(N2CCCN(C)CC2)nc(Nc2ccc(Br)cc2)n1 | 5.39 | -1.23 | 1.6
CN1C(C)(C)CC(NC(=O)c2ccc(-c3cc4cc(Cl)c(Cl)cc4[nH]3)o2)CC1(C)C | 4.77 | 4.2 | 6.1
Cc1c(S(=O)(=O)Nc2cccc(CCN3CCCCC3CCN3CCCC3)c2)sc2ccc(Cl)cc12 (stereo not given) | -1.39 | 2.14 | -0.62
COc1cc(Nc2nccc(N3CCC(NC(=O)C4COc5ccccc5O4)C3)n2)cc(OC)c1OC (stereo not given) | 2.77 | 1.3 | 2.12
COc1ccc(C2CC(=O)C3=C(C2)NC(C)=C(C(=O)OC(C)C)C3c2ccc(O)cc2)cc1OC (stereo not given) | 8.55 | 8.07 | 5.45
CCN(CC)CCCN(C(=O)c1cc2c(C)nn(-c3ccccc3)c2s1)c1nc(-c2ccc(OC)cc2)cs1 | 10.5 | 9.13 | 8.72
CC(C)CC(NC(=O)c1cccc(OCCN2CCOCC2)c1)C(=O)NC(/C=N/NC(=O)c1ccccc1)CCc1ccccc1 (stereo not given) | 7.09 | 8.91 | 5.71
Cc1nc(C)c(-c2ccc(Oc3ccc(OC(F)(F)F)cc3)cc2)c(O)c1I | -0.28 | 0.69 | -1.65
O=C(CCCCCNC(=O)c1ccc(O)c(-c2ccc(Cl)c(Cl)c2)c1)NCCN1CCCCC1 | 2.71 | 2.46 | 3.45
CCCCCCCc1c(C)nc2ccccc2c1O | 6.82 | 6.3 | 2.82
O=C(N[C@@H](Cc1ccccc1)C(=O)O)c1cc(-c2ccc(F)cc2)no1.O=C(N[C@@H](Cc1ccccc1)C(=O)O)c1conc1-c1ccc(F)cc1 | 9.87 | 6.76 | 6.74

Compound | inhibition [1] [%] | inhibition [2] [%] | inhibition [3] [%]
Cc1ccccc1Nc1nc(Nc2ccccc2)c2ccccc2n1 | 38.8 | 44 | 13
CC[C@H](C)CNC(=O)c1cncc(-c2ccc(CNC3CCCC3)cc2)c1 | 2.12 | 1.43 | 1.7
CN(C)C(=O)C(CC(=O)NCc1ccccc1Cl)N(C)C.CN(C)C(=O)CC(C(=O)NCc1ccccc1Cl)N(C)C (stereo not given) | 3.97 | 4.82 | 4.89
CCN1CCC(N(Cc2ccc(-c3ccc(C(F)(F)F)cc3)cc2)C(=O)Cn2c(CCc3cccc(F)c3F)nc(=O)c3ccccc32)CC1 | 1.25 | 2.57 | 3.43
CCCCCn1c(Sc2ccc(C#N)c([N+](=O)[O-])c2)nnc1-c1cccc(Cl)c1 | 5.58 | 6.17 | -0.77
COc1cc(C=NNc2ccnc3cc(Cl)ccc23)ccc1O | 2.02 | 2.62 | 3.46
O=c1ccc(CNc2nc(NCCc3ccccc3)nc3ccc(Cl)cc23)c[nH]1 | 3.36 | 3.7 | 0.86
Cc1cc(OCCCN2CCC(NS(=O)(=O)c3ccc(Cl)c(Cl)c3)CC2)c2ccccc2n1 | 4.28 | 4.69 | 4.76
CN(C)Cc1cccc(-c2ccc(NC(=O)c3ccc4c(=O)n(Cc5cnn(C)c5)cnc4c3)cc2)c1 | 1.78 | 2.88 | 4.86
O=C(Nc1cccc(-c2cccc(-c3nc4cc(F)ccc4[nH]3)c2)c1)c1csnn1 | 6.12 | 4.57 | 1.83
Cc1ccc2c(c1C)NC(=O)C21NN=C(c2ccccc2)S1 (stereo not given) | -1.86 | -1.15 | -2.33
O=C(NC1CCC(N2CCCC(OCc3ccccc3)C2)CC1)c1cc2ccccc2[nH]1 (stereo not given) | 0.93 | 3.87 | -1.89
Oc1cc(Nc2ccnc3cc(I)ccc23)c(F)cc1Cl | 6.52 | 2.02 | 3.58
CS(=O)(=O)Cc1ccc(Nc2nccc(-c3c(-c4cccc(C(=O)Nc5c(F)cccc5F)c4)nn4ccccc34)n2)cc1 | 21.4 | 10.2 | 2.15
O=C(Nc1cccc(CN2CCCN(Cc3ccc4c(c3)OCO4)CC2)c1)c1cc2ccccc2s1 | -0.41 | -0.3 | -3.63
CCCN1CCC=C(c2cccc(Nc3nccc(Nc4cc(OC)ccc4C)n3)c2)C1 | 11.2 | 11.9 | 10
COc1ccccc1CNC(=O)CCn1c(=O)[nH]c2ccsc2c1=O | 2.58 | 3.17 | 1.36
COc1cccc(-c2cccc(NC(=O)C3CCN(Cc4ccc(O)cc4)CC3)c2)c1 | 0.86 | 0.59 | -5.2
Cc1nc(C)c(CC(=O)Nc2ccc(-c3ccc(-c4nc5cc(C(F)(F)F)ccc5[nH]4)s3)cc2)s1 | 2.35 | 2.1 | -0.02
O=C(Nc1ccc(F)c(F)c1)c1ccc(CN2CCCN(Cc3cccc(F)c3)CC2)cc1 | 0.07 | -0.34 | 1.29
Cc1ccc(Nc2ccnc(Nc3ccc(C)c(F)c3)n2)cc1O | 9.14 | 12.6 | 3.98
O=c1cc(NCCCNCc2cc(Br)cs2)[nH]c2ccccc12 | 3.94 | 2.8 | 2.59
N#Cc1ccc(CN2CCC(NC(=O)c3ccc(-c4nnc(-c5cccc6ccccc56)o4)cc3)CC2)cc1 | 4.73 | 2.48 | -1.38
Fc1ccc(Nc2ccnc3cc(-c4cccc(CNCCN5CCOCC5)c4)ccc23)c(Cl)c1 | 2.04 | 2.83 | 2.84

Compound | inhibition [1] [%] | inhibition [2] [%] | inhibition [3] [%]
COc1ccc(N2CCN(CCCCNC(=O)c3ccc(NC(=O)c4ccc(C(F)(F)F)cc4)cc3)CC2)c(OC)c1 | 9 | 8.75 | 9.19
COc1ccc(CN2CCCC(C(=O)c3ccc(C(F)(F)F)cc3)C2)c(O)c1 (stereo not given) | 4.79 | 4.48 | 3.56
CCCCCC(C)C(C)c1cc(O)c2c(c1)OC(C)(C)CC2=Cc1ccncc1 (stereo not given) | 12.6 | 11.5 | 10.7
O=C(NCC1CCC(C(=O)NC2CCCc3ccccc32)CC1)c1ccc(O)c(-c2cccc([N+](=O)[O-])c2)c1 (stereo not given) | 3.94 | 2.12 | 2.39
CN(CCCCCN1CCC(NC(=O)Nc2ccc(Oc3ccccc3)cc2)C1)C(=O)/C=C/c1ccc(Cl)c(Cl)c1 (stereo not given) | 0 | 6.7 | -1.12
O=S(=O)(c1ccc(OCc2ccc(Cl)cc2)cc1)c1cc2c(cc1O)CCN(C1CCC1)CC2 | 2.05 | 1.15 | 1.15
Cc1onc(-c2ccc(Cl)cc2)c1-c1ccnn1S(=O)(=O)c1ccc(Cl)cc1 | -0.16 | 4.29 | 1.91
COc1ccc(N2CCN(CCCCNC(=O)c3ccc(NC(=O)c4ccc(Cl)cc4)cc3)CC2)c(OC)c1 | 9.13 | 8.66 | 8.5
N#Cc1ccc(N/C(=N\c2ccccc2Cl)NC2CCN(Cc3ccccc3)CC2)c(O)c1 | 2.09 | 2.49 | 0.29
NC(=O)C1CCN(Cc2ccc(-c3ccc(-c4nc5cc(C(F)(F)F)ccc5[nH]4)cc3)cc2)CC1 | 4.65 | 2.32 | 3.93
Cc1ccc(F)c(C(=O)Nc2cccc(-c3nn4ccccc4c3-c3ccnc(Nc4cccc(F)c4)n3)c2)c1F | 9.44 | 8.92 | 6.93
COc1ccc(Cl)cc1NC(=O)Nc1cc(C)nc2ccccc12 | 7.32 | 12.8 | 2.81
c1ccc(CN2CCC(Nc3ccc(-c4c[nH]nc4-c4ccccn4)nc3)CC2)cc1 | 4.32 | 4.84 | 4.12
CCN(CCCN1CCCCC1)c1cc(C)nc(Nc2cc(Br)ccc2C)n1 | -1.93 | -0.61 | -0.36
COc1ccccc1NC(=O)c1cc(C(=O)c2cc(Cl)ccc2O)cn(-c2ccccc2OC)c1=O | 5.19 | 5.3 | 4.07
CCN(CCN(C)C)Cc1ccc(-c2ccc(NS(=O)(=O)c3cccc(Cl)c3)cc2)cc1 | 7.37 | 0.64 | -1.5
CCNc1cc(C)nc(Nc2ccc(NC(=O)c3cccs3)cc2)n1 | 4.59 | 5.9 | 1.85
C#C[C@H]1O[C@@H](n2cnc3c(Nc4cc(Br)cc(C(F)(F)F)c4)ncnc32)[C@H](O)[C@@H]1O | 3.1 | 2.11 | 2.53
CCCCSc1c(CNCCCCCCNCc2ccc3ccccc3c2SCCCC)ccc2ccccc12 | 10.7 | 5.83 | 0.58
CN1CCN(c2ccnc3ccc(NC(=O)Nc4ccc(Cl)c(Cl)c4)cc23)CC1 | 6.24 | 6.07 | 6.56
COc1ccc(OCCCCON2C(=N)N=C(N)NC2(C)C)cc1 | 3.18 | 1.29 | 2.18
O=C(O)C1Cc2c([nH]c3ccccc23)C(c2ccc(Cl)cc2Cl)N1 (stereo not given) | 3.99 | 2.22 | 4.37
